SKKanGAS inh = blocks kanamycin growth of S. pyogenes SKKanGAS strain | inhibition, % at 7.5 µM | AID 1662 | 1.3% of 300,000 active | BacTiter-Glo, 6 h;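 active means mean replicate score, as percent of positive control median, at least 50; inconclusive means mean below 50 but one replicate at or above 50; inactive means mean and every replicate below 50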;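 further: strain carries kanamycin resistance gene driven by streptokinase promoter and grows in 40 µg/ml kanamycin; loss of luminescence reflects streptokinase promoter inhibition or plain growth inhibition; 0% = median of DMSO wells and 100% = positive control at its reference dose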
Calb FLC = affects C. albicans growth with fluconazole | C. albicans CaCi-2 (fluconazole-resistant clinical isolate) + fluconazole, Alamar Blue growth, 48 h | growth inhibition, % (no concentration beside the values) | 0.57% of 300,000 active;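 active means growth inhibition above about 58% in most replicates, limit read from the data, passing the limit was not always enough; inconclusive means exactly half the replicates above a set limit; inactive means most replicates below a set limit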;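 further: all wells also contain fluconazole at 8 µg/ml as a sub-toxic cotreatment; 0% = median of DMSO wells and 100% = median of geldanamycin control wells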
Mdm2-MdmX inh = disrupts the human Mdm2-MdmX interaction. AID 485346. inhibition, % at 8 µM. O15151+Q00987. SaOS-2 split-luciferase Mdm2/MdmX complementation, luminescence. 3% of 330,000 active;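 active means inhibition of at least 50% at 8 µM in the primary screen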
Target sequence (O15151 whole entry, looked up): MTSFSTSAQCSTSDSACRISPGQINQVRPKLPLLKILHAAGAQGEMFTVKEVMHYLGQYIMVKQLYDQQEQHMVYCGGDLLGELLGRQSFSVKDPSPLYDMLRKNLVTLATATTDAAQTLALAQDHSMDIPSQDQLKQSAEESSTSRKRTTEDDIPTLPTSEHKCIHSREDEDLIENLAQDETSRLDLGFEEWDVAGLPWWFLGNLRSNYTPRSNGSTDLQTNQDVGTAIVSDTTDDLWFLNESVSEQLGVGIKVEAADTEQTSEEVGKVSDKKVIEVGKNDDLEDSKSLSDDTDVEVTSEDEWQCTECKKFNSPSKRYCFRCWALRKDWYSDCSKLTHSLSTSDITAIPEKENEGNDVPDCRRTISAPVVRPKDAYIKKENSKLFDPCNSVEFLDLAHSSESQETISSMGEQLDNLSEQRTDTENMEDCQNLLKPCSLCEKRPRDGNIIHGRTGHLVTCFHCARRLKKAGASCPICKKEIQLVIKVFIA
Target sequence (Q00987 whole entry, looked up): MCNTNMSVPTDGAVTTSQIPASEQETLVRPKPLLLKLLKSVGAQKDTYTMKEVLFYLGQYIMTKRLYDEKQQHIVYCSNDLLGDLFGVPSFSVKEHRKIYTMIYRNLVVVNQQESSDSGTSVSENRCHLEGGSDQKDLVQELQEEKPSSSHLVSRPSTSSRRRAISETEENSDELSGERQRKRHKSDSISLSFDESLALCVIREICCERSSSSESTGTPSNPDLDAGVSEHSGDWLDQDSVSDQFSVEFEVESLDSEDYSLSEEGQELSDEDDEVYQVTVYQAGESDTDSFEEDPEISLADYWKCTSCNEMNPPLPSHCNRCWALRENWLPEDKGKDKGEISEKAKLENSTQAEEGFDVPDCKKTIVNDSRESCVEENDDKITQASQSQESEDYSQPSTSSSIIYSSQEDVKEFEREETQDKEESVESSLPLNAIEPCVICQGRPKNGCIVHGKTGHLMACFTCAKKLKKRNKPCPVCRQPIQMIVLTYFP
CSC inhib = cancer stem cell inhibition | 1.1% of 300,000 active | AID 2717 | cancer stem cell-like cells viability, luminescence | inhibition, % at 7.5 µM; in the data active means inhibition above about 75%; inconclusive means no clear call, values can overlap the other calls; tested in HMLE shEcad cells
MPTP inh = blocks calcium-induced mitochondrial swelling | isolated mouse mitochondria, Ca2+ swelling absorbance, 30 min | inhibition, % at 10 µM | 1.4% of 360,000 active | AID 602449;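 active means inhibition of 50% or more, scaled per plate between neutral and stimulator controls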;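 further: 0% = DMSO wells given calcium and 100% = 1 mM EGTA wells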
Beta apoptosis = blocks beta cell apoptosis | protection from apoptosis, % (no concentration beside the values) | 0.8% of 300,000 active | INS-1E cytokine-induced death, ATP luminescence, 48 h; percent of positive-control rescue, neutral wells zero;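 active means Every replicate reaches about 75%, or at least half do and their mean reaches it too, limit read from the data; inconclusive means At least half of replicates reach the limit but their mean does not; inactive means Under half of replicates reach the limit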;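 further: 0% = cytokine-treated negative control wells and 100% = positive control rescue; higher means more ATP so stronger rescue from cytokine killing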
Mdm2-MdmX conf = confirmation of human Mdm2/MdmX interaction inhibitors; shares compounds with Mdm2-MdmX inh; Mdm2-MdmX binding, luminescent assay; inhibition, % at 8 µM; 55% of 10,000 active; AID 489028; in the data active means inhibition above about 40%
Full FLuc ctr = inhibits full-length luciferase, flagging false Mdm2/MdmX hits | shares compounds with Mdm2-MdmX inh | SaOS-2 full-length luciferase counterscreen, luminescence | inhibition, % at 8 µM | 77% of 6,200 active;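 active means mean inhibition at 8 µM reaching about 37%, which flags the compound as non-specific, limit read from the data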;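 further: p53-null SaOS-2 cells with luciferase driven by a doxycycline-inducible promoter; compound on cells about two nights before reading with doxycycline added after day one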
* = called active by the depositor; ? = inconclusive; . = no result shown; + = active, no number. Rows were chosen to be rich in hits. Some 5.4% of all compounds tested hit in one or more screens of this group.

SMILES	SKKanGAS inh	Calb FLC	Mdm2-MdmX inh	CSC inhib	MPTP inh	Beta apoptosis	Mdm2-MdmX conf	Full FLuc ctr
O=C(COC(=O)c1cc([N+](=O)[O-])ccc1N1CCOCC1)Nc1ccc(Cl)cc1	17	3	26	4	0	.	.	.
CC1=C(SCc2ccccc2)C(=O)c2ccccc2C1=O	.	.	.	.	1	.	.	.
COc1ccccc1C(=O)NNC1=C(C(=O)C(F)(F)F)CCC1	2	11	70*	-2	6	10	58*	72*
COc1ccc(C(=O)NC2CCN(S(=O)(=O)c3ccc(C)cc3)CC2)cc1	3	-2	-4	-19	1	-1	.	.
COc1c2c(cc3oc(=O)c4c5ccc(O)cc5oc4c13)OC(C)(C)CC2	3	-7	81*	-10	2	7	63*	+
CCNC(=S)NNC(=O)C(c1ccccc1)c1ccccc1	-10	0	17	-6	1	-5	.	.
Cc1ccc(S(=O)(=O)N2c3ccccc3OCC2c2ccccc2)cc1 (stereo unspecified)	30	23	56*	63	0	-2	58*	55*
Cc1ccc2cc(CN(CC3CCCO3)C(=S)Nc3ccccc3)c(=O)[nH]c2c1C (stereo unspecified)	2	13	85*	61	2	9	86*	35
N#Cc1nccnc1S(=O)(=O)c1cccs1	38	-9	74*	14	.	20	47*	0
CC(C)(C)n1nc(-c2ccc(F)cc2)c2c(N)ncnc21	-12	64	59*	6	10	-29	55*	50*
COc1ccc(CN(C)CCCn2ccc(N)nc2=O)cc1OC	.	.	.	.	0	.	.	.
CC1CCCCC1N=C1NC(C)(C)CS1 (stereo unspecified)	.	14	2	-17	0	1	.	.
CC(C)C1C(C#N)=C(N)Oc2n[nH]c(-c3ccc4ccccc4c3)c21 (stereo unspecified)	24	6	57*	17	2	11	63*	50*
CCN(CC)c1ccc(C=Nc2ccccc2)c(O)c1	2	6	4	.	4	-8	.	.
COc1ccc2c(-c3ccccc3)cc(=O)[nH]c2c1	-4	33	9	2	-1	4	.	.
Cc1cc(Cl)n2nc(C)c(-c3ccc(Cl)cc3)c2n1	.	113*	91*	18	1	-1	52*	15
Cc1cc(Br)c(OCc2ccc(C(=O)N/N=C3\CC(=O)CC(C)(C)C3)cc2)c(Br)c1	32	57	3	-2	26	13	.	.
CCOC(CNC(=O)c1nnc(Cc2cc(OC)c(OC)c(OC)c2)o1)OCC	-4	-2	13	-1	0	0	.	.
COc1cccc(-c2csc(N3CCN(C(=S)Nc4ccccc4)CC3)n2)c1	15	-9	3	-6	9	-2	.	.
Nc1nc2ccccc2n1CCOc1ccc(F)cc1	2	-12	29	-6	1	.	.	.
Cc1ccc2[nH]cc(/C=C/c3cc[n+](C)cc3)c2c1	-6	3	72*	-10	1	121*	61*	57*
CC(C)(C)[C@H](N)C(=O)N[C@H]1CCC2C3CC=C4C[C@@H](O)CC[C@]4(C)C3CC[C@@]21C (stereo partly specified)	.	.	100*	104*	2	52	100*	52*
CC[C@H](CO)Nc1nc(Nc2cccc(Cl)c2)c2ncn(C(C)C)c2n1	17	-7	90*	82*	0	62	71*	40*
CCN1CCN(C(CCc2ccccc2)C(=O)NC2CCCCC2)CC1 (stereo unspecified)	.	.	.	.	0	.	.	.
O=C(C#Cc1ccccc1)c1ccc([N+](=O)[O-])cc1	-1	1	97*	.	-1	.	82*	58*
SMILES	SKKanGAS inh	Calb FLC	Mdm2-MdmX inh	CSC inhib	MPTP inh	Beta apoptosis	Mdm2-MdmX conf	Full FLuc ctr
COC(=O)[C@H](Cc1ccccc1)NC(=O)NCC1CCCO1 (stereo partly specified)	-2	-5	17	-2	-3	-6	.	.
O=S(=O)(c1ccc(Cl)cc1)c1snnc1-c1ccccc1	15	9	98*	108*	1	12	80*	56*
C[C@H](CO)N1C[C@H](C)[C@@H](CN(C)C(=O)Nc2ccc(C(F)(F)F)cc2)Oc2c(NC(=O)C3CCCCC3)cccc2C1=O	.	.	5	6	0	2	.	.
COc1ccc2c(c1)CC/C2=N\OC(=O)c1ccccc1C	17	5	100*	-1	1	.	35	22
COc1ccccc1C(=O)NNC(=S)NC(=O)c1cccs1	104*	47	63*	3	2	15	35	.
O=C1CN(C(=O)c2ccc(Cl)c(S(=O)(=O)N3CCc4ccccc43)c2)c2ccccc2N1	10	-2	86*	36	4	11	78*	64*
Cc1ccccc1N1C(=O)c2ccccc2N2C(=O)c3ccccc3C12 (stereo unspecified)	-1	-3	17	0	3	2	.	.
CC1(C)N=C(N)NC(Nc2cccc(Br)c2)=N1	1	-2	-11	3	0	-4	.	.
COc1ccc(F)cc1S(=O)(=O)N1CCCN(S(=O)(=O)c2cc(F)ccc2OC)CC1	-5	-1	8	-8	2	-1	.	.
O=C(NC(Cc1c[nH]c2ccccc12)C(=O)Nc1ccc(OC(F)(F)F)cc1)c1cccs1 (stereo unspecified)	-13	-2	93*	51	14	1	94*	26
CCc1cc2c3c(c1)C1(C(=O)N3C(C)(C)C=C2C)C(C#N)=C(N)Oc2[nH]c(=O)[nH]c(=O)c21 (stereo unspecified)	6	-2	57*	-8	0	9	41*	81*
CCOC(=O)Cc1csc(NC(=O)c2sc3nc4ccc(C)cc4cc3c2N)n1	11	2	-2	-3	4	-2	.	.
COc1ccc(S(=O)(=O)Nc2ccc3ccccc3c2)cc1C	-2	?	18	2	5	1	.	.
Cc1cc(C(=O)COC(=O)C2=COCCO2)c(C)n1-c1ccccc1	.	.	83*	2	-1	-4	84*	32
COc1cc(N/N=C(\C)c2ccc(O)c(C)c2)nc(-c2ccccc2)n1	34	13	87*	110*	2	23	66*	112*
c1ccc(Cn2c(CNc3nc4ccccc4n3CCN3CCCCC3)nc3ccccc32)cc1	5	2	57*	17	10	0	15	.
Cc1cc(N2CCN(Cc3ccccc3)CC2)n2nc(C)c(-c3ccccc3)c2n1	2	1	-3	65	6	1	.	.
COc1ccc(C2c3ccc4ccccc4c3Oc3ncn(CCO)c(=N)c32)cc1OC (stereo unspecified)	2	25	58*	15	1	4	33	.
CN1CCN(C(=O)c2ccc(S(=O)(=O)N(C)c3ccccc3)cc2)CC1	.	.	.	.	-2	.	.	.
Cc1ccc(Nc2nc(N3CCOCC3)c3ccccc3n2)cc1	-3	-17	32	-9	7	22	.	.

Source: PubChem (several laboratories)
